# Measured values from PubChem BioAssay (NCATS).
# Inconclusive results are not listed. Entries that show only a call come without a potency. Active and inactive are the calls of the source. Unless noted, calls follow the shape of the dose curve; as a rule, active = well fitted curve in the direction sought with a large enough effect; inconclusive = small, poorly fitted or top-dose-only effect, or another doubt; inactive = no such curve, though single readings can be large; an effect the other way counts as inactive or inconclusive.
# How the values were obtained:
# [1] = qHTS for differential inhibitors of proliferation of Plasmodium falciparum line 3D7 (AID 1876); also: potency is read from the fitted curve at half-maximal effect
# [2] = qHTS for differential inhibitors of proliferation of Plasmodium falciparum line D10 (AID 1877);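 also: parasites grown with compound for 72 h before DNA staining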; also: potency is read from the fitted curve at half-maximal effect
# [3] = qHTS for differential inhibitors of proliferation of Plasmodium falciparum line Dd2 (AID 1882); settings: Potency: Plasmodium falciparum Dd2 proliferation inhibition; also: nearly all actives have a fitted effect of over 65% in size; also: potency is read from the fitted curve at half-maximal effect
# In short: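 Dd2-infected erythrocytes (0.3% parasitemia, 2.5% hematocrit final) incubated with compound 72 h at 37 C, 5% CO2; lysed with saponin/Triton buffer containing SYBR Green I, incubated overnight in the dark, then read by fluorescence (485/535 nm). Normalized to 0.29 uM artemisinin and DMSO.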
# [4] = biological target: RecQ-like DNA helicase BLM (Homo sapiens) (UniProt P54132); experiment: qHTS Validation Assay for Inhibitors of Bloom's syndrome helicase (BLM) (AID 2364); also: potency is read from the fitted curve at half-maximal effect
# In short: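 BLM 50 nM in 25 mM Tris-HCl pH 8.0, 5 mM NaCl, 2 mM MgCl2, 1 mM DTT, 0.01% Tween-20, 2.5 ug/ml poly(dI-dC); 15 min cpd preinc, RT. Start: 200 nM forked DNA + 2 mM ATP (final). TAMRA read, 2 reads 2 h apart.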
# [5] = qHTS for differential inhibitors of proliferation of Plasmodium falciparum line W2 (AID 1883); settings: Potency: Plasmodium falciparum W2 proliferation inhibition;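 also: parasites grown with compound for 72 h before lysis and staining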; also: potency is read from the fitted curve at half-maximal effect
# [6] = qHTS for differential inhibitors of proliferation of Plasmodium falciparum line HB3 (AID 1886); settings: Potency: Plasmodium falciparum HB3 proliferation inhibition;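 also: parasites grown with compound for 72 h before SYBR Green readout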; also: potency is read from the fitted curve at half-maximal effect
# [7] = qHTS Assay for Modulators of Human Peripheral Myelin Protein 22 (PMP22) Expression/Activity (AID 1967; active = well fitted curve in the direction sought with a large enough effect in the signal ratio; the % refers to the signal ratio)
# In short: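 Quantitative HTS in a mouse Schwann cell line expressing dual click beetle luciferases: Pmp22 promoter (green) and control EF-alpha promoter (red). After 24h treatment, corrected green/red signal ratio gave %Activity relative to untreated cells.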
# [8] = biological target: Ferritin light chain (Equus caballus) (UniProt P02791); experiment: qHTS Validation Assay for Identification of Novel General Anesthetics (AID 2323); also: series mostly up to about 77 µM
# In short: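 Apoferritin from horse spleen (10 uM) was mixed with 1-aminoanthracene at 50% saturation in PBS, then compounds were added. After 10 min at room temperature, fluorescence was read (ex 380 nm, em 535 nm) and normalized to free-probe and complex controls.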
# [9] = biological target: ATP-dependent DNA helicase Q1 (Homo sapiens) (UniProt P46063); experiment: qHTS Validation Assay for Inhibitors of RecQ-Like Dna Helicase 1 (RECQ1) (AID 2353); also: potency is read from the fitted curve at half-maximal effect
# In short: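 50 nM RECQ1T1 preincubated 15 min with compound in Tris pH 8.0 buffer with MgCl2, DTT, Tween-20 and 2.5 ug/ml poly(dI-dC); started with 200 nM TAMRA/BHQ-2 forked duplex and 2 mM ATP. Unwinding read as fluorescence (525/598 nm), two reads 2 h apart.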
# [10] = qHTS Assay for Identification of Small Molecule Inducers of Hypoxia Response (AID 2120; active = well fitted curve in the direction sought with a large enough effect in the signal ratio, with a control signal flat, not every such curve was filed as active; the % refers to the signal ratio)
# In short: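 ME-180 HRE-bla cells plated in Opti-MEM/0.5% dialyzed FBS, rested 4-5 h, then dosed with compound titrations by pin tool. After 17 h at 37 degrees C, CCF4 dye loaded 2.5 h at RT; 460/530 nm ratio gave %Activity and AC50.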
# Chain of RecQ-like DNA helicase BLM (Homo sapiens) (P54132 whole entry, looked up): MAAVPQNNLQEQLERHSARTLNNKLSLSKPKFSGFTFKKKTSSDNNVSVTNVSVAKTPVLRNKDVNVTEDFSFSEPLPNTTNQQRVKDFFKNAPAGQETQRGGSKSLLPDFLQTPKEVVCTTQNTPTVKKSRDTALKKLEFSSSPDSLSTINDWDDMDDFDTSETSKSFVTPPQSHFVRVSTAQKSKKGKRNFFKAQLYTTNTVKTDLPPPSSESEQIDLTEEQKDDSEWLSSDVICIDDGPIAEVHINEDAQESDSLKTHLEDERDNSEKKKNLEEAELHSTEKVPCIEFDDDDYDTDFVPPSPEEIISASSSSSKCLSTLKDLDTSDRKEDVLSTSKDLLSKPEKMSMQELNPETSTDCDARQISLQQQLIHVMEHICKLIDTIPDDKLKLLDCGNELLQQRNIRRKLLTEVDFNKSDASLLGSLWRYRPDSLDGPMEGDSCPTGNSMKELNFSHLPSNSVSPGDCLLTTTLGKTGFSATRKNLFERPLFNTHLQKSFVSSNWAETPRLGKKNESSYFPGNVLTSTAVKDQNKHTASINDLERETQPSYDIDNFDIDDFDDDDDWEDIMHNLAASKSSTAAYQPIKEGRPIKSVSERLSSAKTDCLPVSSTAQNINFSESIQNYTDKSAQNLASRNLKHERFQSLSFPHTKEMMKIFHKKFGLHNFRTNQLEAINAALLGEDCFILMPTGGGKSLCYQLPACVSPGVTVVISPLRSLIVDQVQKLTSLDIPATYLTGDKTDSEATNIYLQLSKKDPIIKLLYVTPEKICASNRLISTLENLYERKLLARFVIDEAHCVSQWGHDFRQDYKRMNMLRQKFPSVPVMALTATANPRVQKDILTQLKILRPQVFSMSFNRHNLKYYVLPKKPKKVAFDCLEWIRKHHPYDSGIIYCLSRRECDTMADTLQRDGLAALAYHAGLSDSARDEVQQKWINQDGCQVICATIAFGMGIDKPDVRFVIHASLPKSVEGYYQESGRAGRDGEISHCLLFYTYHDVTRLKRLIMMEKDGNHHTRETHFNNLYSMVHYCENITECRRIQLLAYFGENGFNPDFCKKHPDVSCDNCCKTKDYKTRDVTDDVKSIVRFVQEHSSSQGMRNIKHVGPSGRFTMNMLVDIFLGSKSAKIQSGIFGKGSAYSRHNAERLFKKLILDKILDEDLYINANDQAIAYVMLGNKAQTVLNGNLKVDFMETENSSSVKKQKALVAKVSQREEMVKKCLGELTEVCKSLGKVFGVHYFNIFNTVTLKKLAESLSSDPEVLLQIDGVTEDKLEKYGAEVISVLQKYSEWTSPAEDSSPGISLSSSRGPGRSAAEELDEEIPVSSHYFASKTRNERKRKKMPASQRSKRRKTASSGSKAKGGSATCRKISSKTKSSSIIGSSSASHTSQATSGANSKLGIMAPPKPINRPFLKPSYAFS
# Chain of ATP-dependent DNA helicase Q1 (Homo sapiens) (P46063 whole entry, looked up): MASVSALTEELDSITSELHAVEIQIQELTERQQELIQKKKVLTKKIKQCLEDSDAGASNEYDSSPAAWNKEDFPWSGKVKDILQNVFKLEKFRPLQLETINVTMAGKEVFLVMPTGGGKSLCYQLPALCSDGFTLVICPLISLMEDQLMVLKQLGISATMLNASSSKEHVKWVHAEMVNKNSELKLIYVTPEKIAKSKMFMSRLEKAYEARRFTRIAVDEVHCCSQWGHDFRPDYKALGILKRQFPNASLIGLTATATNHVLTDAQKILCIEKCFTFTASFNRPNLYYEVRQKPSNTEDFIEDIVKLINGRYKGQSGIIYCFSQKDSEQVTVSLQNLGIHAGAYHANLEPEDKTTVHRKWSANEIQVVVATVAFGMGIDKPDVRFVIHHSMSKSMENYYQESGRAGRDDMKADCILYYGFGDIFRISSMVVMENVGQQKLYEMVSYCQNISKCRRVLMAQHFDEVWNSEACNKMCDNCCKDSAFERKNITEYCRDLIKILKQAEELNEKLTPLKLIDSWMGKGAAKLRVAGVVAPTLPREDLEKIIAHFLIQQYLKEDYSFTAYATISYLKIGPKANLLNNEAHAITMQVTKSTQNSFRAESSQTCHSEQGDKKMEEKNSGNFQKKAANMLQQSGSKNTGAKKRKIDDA
# Chain of Ferritin light chain (Equus caballus) (P02791 2-175 limits assumed): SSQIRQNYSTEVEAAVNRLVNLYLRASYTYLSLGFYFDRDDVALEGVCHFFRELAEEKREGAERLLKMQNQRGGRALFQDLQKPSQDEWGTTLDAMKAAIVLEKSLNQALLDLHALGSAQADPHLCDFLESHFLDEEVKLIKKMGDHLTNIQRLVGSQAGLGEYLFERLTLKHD
SMILES,Potency [1],Potency [2],Potency [3],Potency [4],Potency [5],Potency [6],outcome [7],outcome [8],Potency [9],outcome [10]
CN(N=O)c1ccc(O)c(O)c1,inactive,inactive,inactive,6.31 µM (active),,,,,,
CC(N)Cc1c[nH]c2ccc(O)cc12 (centres undefined),inactive,inactive,,,inactive,inactive,inactive,inactive,,
NCCc1ccc(S(=O)(=O)F)cc1,inactive,inactive,inactive,inactive,,inactive,inactive,inactive,,
C[C@]12Cc3cn4c(nc3C=C1CCC1C2CC[C@@]2(C)[C@H]1CC[C@@]2(O)C#N)nc1ccccc14 (some centres undefined),2.82 µM (active),5.01 µM (active),,,2.82 µM (active),5.62 µM (active),,inactive,,
COc1ccc(OC)c(C(O)C(C)N)c1 (centres undefined),inactive,inactive,inactive,,,inactive,,inactive,,
CN1CCc2cccc(Cl)c2CC1,inactive,inactive,inactive,inactive,,inactive,inactive,inactive,inactive,
N[C@@H](Cn1oc(=O)[nH]c1=O)C(=O)O,inactive,inactive,,,inactive,inactive,inactive,inactive,inactive,
COc1ccc2[nH]cc(CCN)c2c1,inactive,inactive,,,inactive,inactive,,inactive,inactive,
C[C@@H]1O[C@H](C[N+](C)(C)C)CS1,inactive,inactive,,inactive,inactive,inactive,inactive,inactive,inactive,
CC(N)c1cccc(Cl)c1Cl (centres undefined),inactive,inactive,,inactive,8.91 µM (active),inactive,inactive,,inactive,
CC1(C(=O)O)C2CCC(O2)C1(C)C(=O)O (centres undefined),2.24 µM (active),1.58 µM (active),,,1.12 µM (active),2.24 µM (active),,inactive,,
CC(N)[C@H](O)c1ccc(O)c(O)c1 (some centres undefined),inactive,inactive,inactive,,,inactive,inactive,inactive,inactive,
CCCN(CCC)C1Cc2cc(OC)c(OC)cc2C1,inactive,inactive,,,inactive,inactive,inactive,inactive,,
NC(CCCCCP(=O)(O)O)C(=O)O (centres undefined),inactive,inactive,,,inactive,inactive,inactive,inactive,inactive,
NC(=O)COc1c(F)cc(SCCNS(=O)(=O)c2ccccc2)cc1F,inactive,inactive,inactive,inactive,,inactive,,inactive,inactive,
C[N+](C)(C)CC#CCN1CCCC1=O,inactive,inactive,inactive,inactive,,inactive,,inactive,inactive,
CCN(CCCl)Cc1ccccc1Br,10 µM (active),,,,11.2 µM (active),10 µM (active),inactive,,inactive,
CN1C2CCC1CC(OC(c1ccccc1)c1ccccc1N)C2 (centres undefined),11.2 µM (active),,,inactive,2.51 µM (active),10 µM (active),,inactive,,
CN(N=O)c1cc(O)ccc1O,inactive,inactive,,28.2 µM (active),inactive,inactive,,inactive,7.94 µM (active),
COc1ccc(CNC(=O)/C=C/c2ccc3[nH]cc(CCN(C)C)c3c2)cc1,8.91 µM (active),11.2 µM (active),,inactive,8.91 µM (active),10 µM (active),,inactive,,
C[C@H](N)CN1CCc2ccc(Br)cc21,8.91 µM (active),,8.91 µM (active),inactive,2.24 µM (active),11.2 µM (active),,inactive,inactive,
NC(Cc1ccc(N(CCCl)CCCl)cc1)C(=O)O (centres undefined),10 µM (active),12.6 µM (active),,inactive,10 µM (active),12.6 µM (active),,inactive,,

SMILES,Potency [1],Potency [2],Potency [3],Potency [4],Potency [5],Potency [6],outcome [7],outcome [8],Potency [9],outcome [10]
CCCN(CCC)CCc1c[nH]c2ccc(C(N)=O)cc12,inactive,inactive,,inactive,,inactive,,inactive,inactive,
COc1ccc2c(c1)/C(=C/c1cnc[nH]1)C(=O)N2,12.6 µM (active),14.1 µM (active),,inactive,7.08 µM (active),12.6 µM (active),,,,
Nc1ccc(CCN2CCN(c3cccc(C(F)(F)F)c3)CC2)cc1,inactive,,inactive,,10 µM (active),inactive,,inactive,inactive,
NC(=O)c1cc(N2CC2)c([N+](=O)[O-])cc1[N+](=O)[O-],inactive,inactive,,,,inactive,,inactive,,
NC(N)=Nc1ccc2[nH]c3c(c2c1)C[C@@]1(O)[C@H]2Cc4ccc(O)c5c4[C@@]1(CCN2CC1CC1)[C@H]3O5,inactive,,inactive,inactive,,inactive,,,inactive,
N[C@@H](CCl)C(=O)O,inactive,inactive,,,,inactive,,inactive,inactive,
CCCN(CCC)[C@@H]1CCc2cccc(O)c2C1,10 µM (active),10 µM (active),,inactive,2.51 µM (active),10 µM (active),,inactive,,
NC(=O)c1ccc(OCC(O)CN2CC=C(c3ccc(F)cc3)CC2)cc1 (centres undefined),11.2 µM (active),,,inactive,7.94 µM (active),,,inactive,inactive,
CC(N)Cc1c[nH]c2ccc(OCc3cccs3)cc12 (centres undefined),10 µM (active),,,inactive,7.94 µM (active),11.2 µM (active),,inactive,inactive,
C[N+]1(C)CCC(OC(=O)C(c2ccccc2)c2ccccc2)CC1,3.16 µM (active),7.08 µM (active),,,3.98 µM (active),7.94 µM (active),,inactive,inactive,
O=S1(=O)N(CCN2CC=C(c3c[nH]c4cc(F)ccc34)CC2)c2cccc3c2N1CCC3,0.501 µM (active),1.26 µM (active),,inactive,1 µM (active),1.26 µM (active),,inactive,inactive,
CN(C(=O)Cc1ccc(Cl)c(Cl)c1)C(CN1CCCC1)c1cccc(OCC(=O)O)c1 (centres undefined),inactive,,inactive,inactive,14.1 µM (active),inactive,,inactive,inactive,
CCCN1CCCC2Cc3[nH]ncc3CC21 (centres undefined),inactive,inactive,,,,inactive,inactive,inactive,inactive,
CCn1cnc2c(Nc3cccc(Cl)c3)nc(N[C@@H]3CCCC[C@@H]3N)nc21,2.82 µM (active),7.94 µM (active),,inactive,2.82 µM (active),8.91 µM (active),,inactive,inactive,
COc1cc(CC(C)N)c(OC)cc1I (centres undefined),inactive,inactive,,inactive,4.47 µM (active),inactive,,inactive,inactive,
C=CCN1CC[C@]23c4c5ccc(O)c4O[C@@H]2/C(=N/N=C2\CC[C@@]4(O)C6Cc7ccc(O)c8c7[C@@]4(CCN6CC=C)[C@@H]2O8)CC[C@@]3(O)C1C5,2.24 µM (active),2.82 µM (active),,inactive,2.51 µM (active),2.82 µM (active),,,inactive,
CCCN1CC[C@@H]2c3cc(O)ccc3CC[C@@H]21,inactive,,inactive,inactive,10 µM (active),inactive,inactive,inactive,,
C=CCN1CCC23c4c5ccc(O)c4O[C@H]2C(=O)CC[C@@]3(O)C1C5 (some centres undefined),inactive,inactive,,,,inactive,,inactive,inactive,
CNC(=O)OCC[N+](C)(C)C,inactive,,inactive,inactive,inactive,inactive,,inactive,,
C[N+]1(C)C2CCC1CC(OC(=O)c1c[nH]c3ccccc13)C2 (centres undefined),14.1 µM (active),12.6 µM (active),,,7.94 µM (active),14.1 µM (active),,,inactive,
O=[N+]([O-])c1ccc2nc(N3CCNCC3)ccc2c1,10 µM (active),12.6 µM (active),,inactive,7.94 µM (active),12.6 µM (active),,inactive,,
COc1ccc2c(c1OC)C(=O)OC2C1c2cc3c(cc2CCN1C)OCO3 (centres undefined),inactive,inactive,,,,inactive,,inactive,inactive,
CN1CCC(c2c[nH]c3ccc(O)cc23)CC1,10 µM (active),,inactive,,8.91 µM (active),,inactive,inactive,inactive,

SMILES,Potency [1],Potency [2],Potency [3],Potency [4],Potency [5],Potency [6],outcome [7],outcome [8],Potency [9],outcome [10]
C[N+]1(C)CCN(c2ccccc2)CC1,,inactive,inactive,,,inactive,,inactive,inactive,
CN1C2CCC1CC(OC(c1ccccc1)c1ccc(Cl)cc1)C2 (centres undefined),2.24 µM (active),7.94 µM (active),,inactive,1.12 µM (active),2.24 µM (active),,inactive,inactive,
NCCc1c[nH]c2ccc(C(N)=O)cc12,inactive,inactive,,inactive,,inactive,inactive,inactive,,
Oc1ccc2c3c1O[C@H]1c4[nH]c5ccccc5c4C[C@@]4(O)C(C2)N(CC2CC2)CCC314 (some centres undefined),10 µM (active),12.6 µM (active),,inactive,6.31 µM (active),,,inactive,,
Clc1ccc(N2CC3CCC(C2)N3)nn1,inactive,inactive,,inactive,,inactive,inactive,inactive,inactive,
ClC=C(Cl)Cl,,,,,,,,,,inactive
O=[N+]([O-])c1ccccc1,,,,,,,,,,inactive
CCCCCCCCOC(=O)c1ccccc1C(=O)OCCCCCCCC,,,,,,,,,,inactive
O=C(O)C(Cl)(Cl)Cl,,,,,,,,,,inactive
CCOC(=O)c1ccccc1C(=O)OCC,,,,,,,,,,inactive
C[C@]12CCC(=O)C[C@@H]1CC[C@@H]1[C@@H]2CC[C@]2(C)[C@@H](O)CC[C@@H]12,,,,,,,,,,inactive
CCCn1c(=O)c2[nH]c(C3CCCC3)nc2n(CCCOC(=O)c2ccc(S(=O)(=O)F)cc2)c1=O,,inactive,,,11.2 µM (active),,,,,
O=C1CC[C@@]2(O)C3Cc4ccc(O)c5c4C2(CCN3CC2CC2)[C@H]1O5 (some centres undefined),,,,,10 µM (active),,inactive,inactive,inactive,
O=CC=O,,,,,,,,,,inactive
[O]=[Cd],,,,,,,,,,inactive
CCCN(CCC)CCc1ccc(O)c(O)c1,,14.1 µM (active),,inactive,10 µM (active),11.2 µM (active),,inactive,,
CC(C)CCON=O,,,,,,,,,,inactive
S=C=S,,,,,,,,,,inactive
O=c1c2ccccc2[se]n1-c1ccccc1,,,,inactive,17.8 µM (active),,,inactive,inactive,
OCc1cnc[nH]1,,,inactive,inactive,,10 µM (active),,inactive,inactive,
CC(C)NP(=O)(NC(C)C)OP(=O)(NC(C)C)NC(C)C,,,inactive,inactive,11.2 µM (active),,inactive,inactive,,
O=C1CCO1,,,,,,,,,,inactive
C[N+]1(C)CCOC(O)(c2ccc(-c3ccc(C4(O)C[N+](C)(C)CCO4)cc3)cc2)C1 (centres undefined),,inactive,,inactive,,,inactive,inactive,inactive,
